High-throughput results: PubChem, National Center for Advancing Translational Sciences (NCATS)
In the library only some 12% were active in any assay of this set; here they are far more common.
Pf growth 96h: P. falciparum growth inhibition at 96 hour, primary screen for plastid delayed-death inhibitors; P. falciparum luciferase reporter growth, 96 h; Potency, µM (titrated, usually from 28.7 µM), without a hit: at the highest dose activity change, negative = inhibition, usual class: inhibitors; 320,000 tested, 6.9% active; AID 504834; further: on the % scale 0 is the no-effect control and ±100 the full control effect
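Plates of compound plus infected erythrocytes (2% hematocrit, 0.05% parasitemia final) incubate 96 hours, 37 C, 5% CO2. Detection reagent added; reduced luminescence from the parasites' luciferase reporter flags inhibition.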
Sm TGR inh: blocks Schistosoma mansoni thioredoxin glutathione reductase. AID 485364. Q962Y6. Potency, µM (top dose mostly 114 µM), for inactives: at the highest dose activity change, negative = inhibition, actives largely listed as inhibitors. purified TGR, DTNB reduction, TNB absorbance 405 nm. 360,000 tested, 3% active; further: on the % scale 0 is the no-effect control and ±100 the full control effect; nearly all actives have a fitted effect of over 60% in size
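TGR 20 nM + NADPH 100 uM (dispensed conc.), cpd preinc 15 min RT; start with NADPH (500 uM addition) then DTNB (15 mM addition). Kinetic TNB absorbance, 405 nm filter. Four-parameter Hill fit across titration.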
AmpC no deterg: AmpC beta-lactamase inhibition without detergent | 330,000 tested, 0.52% active | AmpC nitrocefin hydrolysis, absorbance 480 nm, 0.0001% Triton | Potency, µM (titrated, usually from 57.1 µM), inactives show top-dose activity change, negative = inhibition, most hits filed as inhibitors;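 further: plate controls were no compound for no effect and no enzyme for full effect; nearly all actives have a fitted effect of over 20% in size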
Target sequence (P00811 whole entry, looked up): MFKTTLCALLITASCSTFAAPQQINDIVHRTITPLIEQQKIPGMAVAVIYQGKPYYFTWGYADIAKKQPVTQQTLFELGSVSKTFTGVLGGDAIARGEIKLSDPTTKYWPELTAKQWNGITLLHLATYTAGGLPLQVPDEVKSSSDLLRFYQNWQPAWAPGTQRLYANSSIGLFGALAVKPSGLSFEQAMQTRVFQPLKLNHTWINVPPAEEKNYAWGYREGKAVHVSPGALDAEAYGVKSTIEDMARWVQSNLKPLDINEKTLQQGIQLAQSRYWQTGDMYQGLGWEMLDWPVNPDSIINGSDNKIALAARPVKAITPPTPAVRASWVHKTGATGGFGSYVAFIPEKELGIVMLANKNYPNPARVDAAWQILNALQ
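AmpC (5.3 nM in the dispensed reagent) in 20 mM phosphate pH 7.0 with 0.01% (detergent screen) or 0.0001% Triton X-100 was preincubated with compounds for 15 min at room temperature. Nitrocefin was then added from an 800 uM solution, and hydrolysis was followed at 480 nm.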
Pf growth 48h: inhibits P. falciparum growth in the first generation, 48 h; P. falciparum luciferase growth in erythrocytes, 48 h; 310,000 tested, 5.9% active; AID 504832; Potency, µM (highest dose often 28.7 µM), inactives show at the highest dose activity change, negative = inhibition, usual class: inhibitors; further: on the % scale 0 is the no-effect control and ±100 the full control effect
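Read-out is firefly luciferase luminescence from an integrated reporter in P. falciparum, so falling signal marks reduced parasite growth. Infected erythrocytes were at 2% hematocrit and 0.1% parasitemia (final) in Albumax-supplemented RPMI 1640.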
AmpC inh detg: AmpC beta-lactamase inhibition with detergent present; 370,000 tested, 0.041% active; AmpC hydrolysis of nitrocefin, absorbance 480 nm, 0.01% Triton; Potency, µM (series often up to 114 µM), inactives show at the top dose activity change, negative = inhibition, actives largely listed as inhibitors;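 further: 0% = no-compound wells and -100% = no-enzyme wells; nearly all actives have a fitted effect of over 25% in size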
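20 mM phosphate pH 7.0 + 0.01% (detergent screen) or 0.0001% Triton X-100; 5.3 nM AmpC reagent; cpd preinc 15 min RT; nitrocefin (800 uM stock) to start; A480 q20 s × 4 min; Activity was normalised to no-enzyme and no-compound control wells.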
SARS PLP yeast: inhibitors of SARS-CoV papain-like protease in yeast | S. cerevisiae expressing SARS-CoV PLpro, growth rescue | Potency, µM (titrated, usually from 32.9 µM), for the others: at the top dose activity, positive = growth rescue, actives largely listed as activators | 330,000 tested, 0.19% active | AID 485353; calls by dose curve; further: 0% is about no effect; nearly all actives have a fitted effect of over 55% in size
* marks the source's active call; other numbers are inactive results. Unless noted, the call rests on the fitted dose curve; in most records, active means well fitted curve in the direction sought with a large enough effect; inconclusive means small, poorly fitted or top-dose-only effect, or another doubt; inactive means no such curve, though single readings can be large; an effect the other way counts as inactive or inconclusive. Potency means the concentration at half of the fitted maximal effect.

How did O=C(CN1C(=O)c2ccccc2C1=O)Nc1sc2c(c1C(=O)NCc1ccco1)CCCC2 do in these assays?
Pf growth 96h: 25%; Sm TGR inh: -20%; AmpC no deterg: -32%; Pf growth 48h: 61%; AmpC inh detg: inconclusive; SARS PLP yeast: -12%

Results for O=C(c1ccc(-c2ccccc2)cc1)N1CCN(c2ncccn2)CC1 ?
Pf growth 96h: 10µM*; Sm TGR inh: -1%; AmpC no deterg: 60%; Pf growth 48h: -7%; AmpC inh detg: 3%; SARS PLP yeast: -9%

Results for Cc1ccc(CNC(=O)CCCCCn2c(=O)c3sccc3n(CC(=O)N(C)c3ccccc3)c2=O)cc1 ?
Sm TGR inh: -6%; AmpC inh detg: 2%

Results for CCN1C(=O)[C@H]2[C@@H](c3ccc(-c4ccc(Cl)c(Cl)c4)c(OC)c3)N[C@@](Cc3ccccc3)(C(=O)OC)[C@H]2C1=O ?
Pf growth 96h: 3.7µM*; Sm TGR inh: inconclusive; AmpC no deterg: -10%; Pf growth 48h: 2.9µM*; AmpC inh detg: 2%; SARS PLP yeast: -6%

Results for CCc1ccc2c(c1)cc(CN(C(=S)Nc1ccc(Cl)cc1)C1CC1)c1nnnn12 ?
Pf growth 96h: inconclusive; Sm TGR inh: 6%; AmpC no deterg: -22%; Pf growth 48h: 2.9µM*; AmpC inh detg: 4%; SARS PLP yeast: -5%

What do the screens show for `COc1cc(C(=O)NC(=S)Nc2ccc(Cc3ccncc3)cc2)cc(OC)c1OC`?
Pf growth 96h: 40%; Sm TGR inh: inconclusive; AmpC no deterg: 79%; Pf growth 48h: 10µM*; AmpC inh detg: -4%; SARS PLP yeast: -2%

How did CC1=CC2=NC(=O)/C(=C\c3cc(C)n(-c4ccccc4)c3C)C(=N)N2O1 do in these assays?
Pf growth 96h: inconclusive; Sm TGR inh: -5%; AmpC no deterg: -12%; Pf growth 48h: inconclusive; AmpC inh detg: -19%; SARS PLP yeast: 24%

Results for Cc1ccc(-c2nnc(N3CCC(C)CC3)c3ccccc23)cc1C ?
Pf growth 96h: inconclusive; Sm TGR inh: 5%; AmpC no deterg: -17%; Pf growth 48h: 13µM*; AmpC inh detg: 1%; SARS PLP yeast: -1%

What do the screens show for `O=C(NCCCN1CCOCC1)c1ccccc1N1C(=O)[C@@H]2Cc3c([nH]c4ccccc34)C(c3cccc(Cl)c3)N2C1=O` (some centres undefined)?
Pf growth 96h: 9.3µM*; Sm TGR inh: 9%; AmpC no deterg: 332%; Pf growth 48h: inconclusive; AmpC inh detg: -8%; SARS PLP yeast: 6%

How did CCn1cc(C(=O)NCCN(C)CCc2ccccc2)c(=O)c2cc(S(=O)(=O)N(C)C)ccc21 do in these assays?
Pf growth 96h: inconclusive; Sm TGR inh: -33%; AmpC no deterg: 165%; Pf growth 48h: inconclusive; AmpC inh detg: 0%; SARS PLP yeast: -1%

Results for O=S(=O)(c1ccc2nc(Nc3ccccc3)ccc2c1)N1CCCCC1 ?
Pf growth 96h: inconclusive; Sm TGR inh: -16%; AmpC no deterg: -23%; Pf growth 48h: 10µM*; AmpC inh detg: -4%; SARS PLP yeast: -6%

What do the screens show for `Cc1ccc(S(=O)(=O)Cc2nc(-c3ccc(C(=O)NCc4ccccc4C)cc3)oc2C)cc1`?
Sm TGR inh: inconclusive; AmpC inh detg: -9%

How did Cc1cc(F)ccc1S(=O)(=O)N1CCCOC1CNC(=O)C(=O)NCCc1c[nH]c2ccccc12 (centres undefined) do in these assays?
Pf growth 96h: 9.3µM*; Sm TGR inh: 0%; AmpC no deterg: -28%; Pf growth 48h: inconclusive; AmpC inh detg: 3%; SARS PLP yeast: -2%

How did CC(C)Cn1c(SC(C)C(=O)NC2CC2)nnc1-c1ccccc1F (centres undefined) do in these assays?
Pf growth 96h: inconclusive; Sm TGR inh: 4%; AmpC no deterg: 2%; Pf growth 48h: inconclusive; AmpC inh detg: inconclusive; SARS PLP yeast: 0%

How did COc1cccc(NC(=O)CN(C)C(C)C(=O)N2CCCC2)c1 (centres undefined) do in these assays?
Pf growth 96h: -28%; Sm TGR inh: -10%; AmpC no deterg: -12%; Pf growth 48h: inconclusive; AmpC inh detg: inconclusive; SARS PLP yeast: -1%

What do the screens show for `O=C(NCC(c1ccco1)N1CCCC1)c1cc2cc(Cl)ccc2o1` (centres undefined)?
Pf growth 96h: 9.3µM*; Sm TGR inh: -22%; AmpC no deterg: 1%; Pf growth 48h: inconclusive; AmpC inh detg: 3%; SARS PLP yeast: -19%

What do the screens show for `CCOC(=O)c1c(C(=O)OCC)c(C)n(Cc2cc(OC)c(OC)c(OC)c2)c1C`?
Pf growth 96h: 12µM*; Sm TGR inh: 1%; AmpC no deterg: 145%; Pf growth 48h: inconclusive; AmpC inh detg: -10%; SARS PLP yeast: 5%

How did C/C(CCN1CCc2nc(-c3ccccc3)c(-c3ccccc3)cc2C1)=N\OC[C@@H](C)[C@H](OCc1ccccc1)C(C)C do in these assays?
Pf growth 96h: 9.3µM*; Sm TGR inh: -4%; AmpC no deterg: 3%; Pf growth 48h: inconclusive; AmpC inh detg: -2%; SARS PLP yeast: -9%

What do the screens show for `O=C(O)CCC(=O)N1CCc2cc(S(=O)(=O)NCCc3ccc(Cl)cc3)ccc21`?
Pf growth 96h: inconclusive; Sm TGR inh: -8%; AmpC no deterg: -19%; Pf growth 48h: 9%; AmpC inh detg: -1%; SARS PLP yeast: -2%

How did COc1cccc(N2CCN(c3ncc4c(n3)CCN(Cc3ccc(Br)cc3)C4)CC2)c1 do in these assays?
Sm TGR inh: 3%; AmpC inh detg: 10%

Results for Cc1ccc(-c2nnc(N3CCN(C(=O)COc4cccc(C)c4)CC3)c3ccccc23)cc1 ?
Pf growth 96h: 13µM*; Sm TGR inh: 7%; AmpC no deterg: 50%; Pf growth 48h: 8.3µM*; AmpC inh detg: -9%; SARS PLP yeast: -3%

How did COc1cnc(-c2ccccn2)nc1Oc1ccccc1 do in these assays?
Pf growth 96h: inconclusive; Sm TGR inh: 1%; AmpC no deterg: -7%; Pf growth 48h: 12µM*; AmpC inh detg: 5%; SARS PLP yeast: 15%

Results for CCOc1[nH]n(-c2ccccc2)c(=O)c1C=NCc1cccnc1 ?
Pf growth 96h: 19µM*; Sm TGR inh: -3%; AmpC no deterg: 42%; Pf growth 48h: inconclusive; AmpC inh detg: -3%; SARS PLP yeast: -7%

What do the screens show for `CC1CCC/C(=C\Nc2ccc(O)cc2)C1=O` (centres undefined)?
Pf growth 96h: 6%; Sm TGR inh: 40µM*; AmpC no deterg: -25%; Pf growth 48h: 16%; AmpC inh detg: inconclusive; SARS PLP yeast: 7%

Results for CC1(C)CC2CC(C)(CN2S(=O)(=O)c2cccc(C(=O)OCC(N)=O)c2)C1 (centres undefined) ?
Pf growth 96h: 3%; Sm TGR inh: 40µM*; AmpC no deterg: inconclusive; Pf growth 48h: 1%; AmpC inh detg: inconclusive; SARS PLP yeast: -3%

What do the screens show for `CC1(C)SC2C(NC(=O)C(C(=O)O)c3ccccc3)C(=O)N2C1C(=O)O` (centres undefined)?
Pf growth 96h: 1%; Pf growth 48h: -5%
